Laboratory results: PubChem BioAssay (NCI)
The panel holds about 79,000 compounds, 15% with a hit somewhere; the sample as a whole holds those more often. A number with no mark means an inactive call. No stated cut-off is given here; in the data, active means growth inhibition above about 70%; inactive means the rest. Where a SMILES comes first, the peptide text is derived from it. The star is where a group is joined. Cbz = O=C(OCc1ccccc1)*

Experiment: NCI Yeast Anticancer Drug Screen. Data for the cln2 rad14 strain (AID 165);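 further: 0% = growth equal to vehicle treated cultures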
Details: S. cerevisiae cln2 rad14 strain, at 50.0 µM, stronger effect = higher value
How it was run: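 Each compound was tested on cln2 rad14 yeast. Inhibition of growth was calculated against vehicle-exposed controls.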

Row | SMILES | growth inhibition
1 | O=C(CCCl)OC1CCCC1 | -30.4%
2 | NC(CS(=O)Cc1ccccc1)C(=O)O (stereo not given) | -29.6%
3 | CC(=O)OCCc1cccc(C)c1 | -30.4%
4 | CCc1nc(=S)c2cnn(-c3ccccc3)c2[nH]1 | -33.5%
5 | CC(C)N(CCn1c2c3ccccc3ccc2c2oc(=O)c3ccccc3c21)C(C)C | 12%
6 | COc1ccc(/C=C2\N=C(c3cccc(Cl)c3)OC2=O)cc1OC | 12.2%
7 | O=C1C(CO)=C[C@H](O)[C@H]2O[C@@H]12 | 7.85%
8 | O=C(O)c1ccccc1SC(Sc1ccccc1C(=O)O)c1ccc2c(c1)OCO2 | -11.6%
9 | O=S(=O)([N-]c1nc2ccccc2nc1-[n+]1ccccc1)c1ccccc1 | -7.25%
10 | CCCCC(O)(CCCC)CC(C)C | -19.9%
11 | O=C1CCCC(CCc2ccccc2)O1 (stereo not given) | -8%
12 | O=C1c2ccccc2C(=O)N1CCc1ccccc1 | -36%
13 | NCCC(=O)O | 12.1%
14 | Nc1cc(S(=O)(=O)O)nc(N)[n+]1[O-] | -36.3%
15 | CC(O)c1cccc(NC(=O)Nc2ccc(Cl)c(Cl)c2)c1 (stereo not given) | 1.15%
16 | CNC(=O)OCc1nc(N=[N+]=[N-])n(C)c1COC(=O)NC | -31.4%
17 | Cc1ccc(C2(c3ccc(C)cc3)OCC(C)(CBr)CO2)cc1 | -8.5%
18 | C/C(=N\N=C(/C)c1ccc(N)cc1)c1ccc(N)cc1 | -3.3%
19 | CCOC(C)C1C2CCCCC21 (stereo not given) | -54%
20 | CCOC(=O)CCC(NC(=O)OCc1ccccc1)C(=O)NC(CCC(=O)OCC)C(=O)OCC (stereo not given) (Cbz-Glu(OEt)-Glu(OEt)-OEt; configuration not given here) | 7.55%

Row | SMILES | growth inhibition
21 | CCCCCC(=O)Cc1cc(O)cc2c1C(=O)Oc1cc(O)c(C(=O)O)c(CCCCC)c1O2 | 17.8%
22 | CC(C)C1=C(Cc2ccccc2)C(=O)O/C1=C\c1cc(Cl)c(O)c(Cl)c1 | 25.6%
23 | CCCCCCCCCC(=O)N/N=C/c1cccnc1 | 26.2%
24 | COc1ccc(CCN2CN=C(Sc3ccc([N+](=O)[O-])cc3Cl)NC2)cc1OC | 10%
25 | CCOC(=O)C(N=Nc1ccc(C)cc1Br)C(C)=O (stereo not given) | 15.6%
26 | O=C1S/C(=C2\C(=O)N(CN3CCCCC3)c3ccc(Br)cc32)C(=O)N1CN1CCCCC1 | -2.05%
27 | ClCC1OC1CCl (stereo not given) | -10.6%
28 | CC(=O)c1c(P(=O)(OC(C)C)OC(C)C)nn(-c2ccc([N+](=O)[O-])cc2)c1C | -0.95%
29 | O=C1CSC(/C(=C/c2ccccc2)c2nc3ccccc3[nH]2)=N1 | 16.2%
30 | Cc1ccc(S(=O)(=O)NC(=O)C2(Br)S(=O)(=O)OCCOS2(=O)=O)cc1 | -54.9%
31 | O=c1[nH]c(=O)c2nnoc2[nH]1 | -20.2%
32 | CCC(=O)OC1CCC(OC(=O)CC)CC1 (stereo not given) | -1.9%
33 | CC(C)(C)OC(=O)N1CCCC1C(=O)Oc1ccc([N+](=O)[O-])cc1 (stereo not given) | 3.55%
34 | CCOC(=O)[C@H](C)OC(=O)[C@@](C)(NC(=O)c1ccccc1C(=O)OC)[C@@H]1NC=C(C(=O)OC)CS1 | 14.4%
35 | COc1ccc(/C=N/Nc2ccc(S(=O)(=O)O)cc2)cc1 | -6.45%
36 | CCOC(=O)c1[nH]c(-c2ccc(OC)cc2)c(C(=O)OCC)c1-c1ccccc1 | -0.2%
37 | CC#CC(O)(C(=O)OCCCN(C)C)C1CCCCC1 (stereo not given) | 2.25%
38 | O=C1CN(c2ccccc2)C(=O)CN1/N=C/c1ccc[nH]1 | -21.4%
39 | CCOC(=O)c1c(NNc2ccccc2)nc2ccccc2c1-c1ccccc1 | 22.4%
40 | COc1ccc(C(=O)c2ccccc2C)cc1OC | 28.1%
